These results are taken from the supplement of paper PMC10849652.

Common to all, as to assay: log2 fold change, soluble protein after heating vs DMSO (PISA); higher = thermal stabilisation; K562 cells, 10 uM, 30 min; active = over 0.2 and 3.5 SD of the protein, either way, in both replicates (recomputed)
Compound in experiment [1]: C1=CC=C(C=C1)[C@H](COC2=CC3=C(C=C2)NC(=O)N3)NC(=O)C4=CC=CN(C4=O)CC5=CC(=C(C=C5)F)F
A digest of the protocol:
(§1)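 K562 cells at 2×10^6 cells/mL were treated with 10 μM compound for 30 min. Aliquots were heated for 3 min across 48°C-58°C, pooled, and extracted in PBS with 0.5% NP-40 at 4°C; soluble protein was the supernatant after 21,000xg for 90 min. Soluble protein was quantified by TMTpro 16plex LC-MS/MS with channel sums equalised, and reported as log2 fold change in thermal stability against DMSO controls, with values from duplicates.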

Compound in experiment [2]: CC1=C(SC2=C1C(=N[C@H](C3=NN=C(N32)C)CC(=O)N)C4=CC=C(C=C4)Cl)C
A digest of the protocol: as §1

Compound in experiment [3]: CC1=C2C(=CC=C1)N=C(N(C2=O)C3=CC=CC=C3C)CN4C=NC5=C(N=CN=C54)N
A digest of the protocol: as §1

Compound in experiment [4]: Cc1sc2c(c1C)C(c1ccc(Cl)cc1)=N[C@@H](CC(=O)OC(C)(C)C)c1nnc(C)n1-2
A digest of the protocol: as §1

Compound in experiment [5]: c1ccc([C@@H]2C[C@H]2NC2CCNCC2)cc1
An outline of the steps:
as §1

Of roughly 7,900 targets only a part is listed; those with a hit were picked by preference. About 0.6% of all pairs of compound and target were hits.

UniProt Q9UKL0, sequence (Q9UKL0 whole entry, looked up): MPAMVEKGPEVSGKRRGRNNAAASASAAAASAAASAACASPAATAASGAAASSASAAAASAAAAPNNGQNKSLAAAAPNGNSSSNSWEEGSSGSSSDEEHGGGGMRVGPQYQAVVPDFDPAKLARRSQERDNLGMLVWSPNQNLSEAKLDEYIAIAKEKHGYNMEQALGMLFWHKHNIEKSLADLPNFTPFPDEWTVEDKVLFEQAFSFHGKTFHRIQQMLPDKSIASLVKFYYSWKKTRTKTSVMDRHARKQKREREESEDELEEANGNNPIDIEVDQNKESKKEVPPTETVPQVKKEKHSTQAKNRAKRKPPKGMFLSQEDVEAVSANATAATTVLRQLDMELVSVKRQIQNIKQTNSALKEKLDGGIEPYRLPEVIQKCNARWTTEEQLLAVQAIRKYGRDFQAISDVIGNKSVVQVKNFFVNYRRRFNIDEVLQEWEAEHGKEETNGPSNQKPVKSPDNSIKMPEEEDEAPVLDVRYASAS
UniProt Q8WZA2, sequence (Q8WZA2 whole entry, looked up): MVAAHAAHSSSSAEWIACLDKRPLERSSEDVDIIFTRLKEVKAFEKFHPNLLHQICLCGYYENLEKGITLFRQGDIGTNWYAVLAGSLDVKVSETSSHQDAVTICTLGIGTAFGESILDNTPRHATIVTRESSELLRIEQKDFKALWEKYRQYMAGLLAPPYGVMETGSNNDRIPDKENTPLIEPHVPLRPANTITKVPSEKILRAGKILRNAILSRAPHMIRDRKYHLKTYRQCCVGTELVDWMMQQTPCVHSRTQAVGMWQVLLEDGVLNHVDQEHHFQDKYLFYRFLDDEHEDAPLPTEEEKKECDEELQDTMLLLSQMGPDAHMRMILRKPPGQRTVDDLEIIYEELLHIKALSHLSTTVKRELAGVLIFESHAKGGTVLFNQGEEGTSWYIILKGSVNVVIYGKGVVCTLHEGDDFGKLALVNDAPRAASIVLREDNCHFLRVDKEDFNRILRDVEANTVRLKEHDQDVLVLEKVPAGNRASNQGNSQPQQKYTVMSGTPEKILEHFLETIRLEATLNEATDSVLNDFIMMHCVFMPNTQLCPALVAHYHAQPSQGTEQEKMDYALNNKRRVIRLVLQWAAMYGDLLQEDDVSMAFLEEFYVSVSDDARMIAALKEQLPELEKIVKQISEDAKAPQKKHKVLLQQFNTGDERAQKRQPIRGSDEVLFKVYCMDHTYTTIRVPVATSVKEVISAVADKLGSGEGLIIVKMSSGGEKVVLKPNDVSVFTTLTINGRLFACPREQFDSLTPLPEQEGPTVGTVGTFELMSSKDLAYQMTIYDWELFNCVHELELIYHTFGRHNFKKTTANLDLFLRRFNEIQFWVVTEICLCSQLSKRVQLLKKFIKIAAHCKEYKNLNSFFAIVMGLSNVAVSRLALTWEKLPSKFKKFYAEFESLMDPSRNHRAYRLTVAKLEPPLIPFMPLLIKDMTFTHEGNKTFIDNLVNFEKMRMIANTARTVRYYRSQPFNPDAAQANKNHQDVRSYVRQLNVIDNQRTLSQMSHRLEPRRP
UniProt P46063, sequence (P46063 whole entry, looked up): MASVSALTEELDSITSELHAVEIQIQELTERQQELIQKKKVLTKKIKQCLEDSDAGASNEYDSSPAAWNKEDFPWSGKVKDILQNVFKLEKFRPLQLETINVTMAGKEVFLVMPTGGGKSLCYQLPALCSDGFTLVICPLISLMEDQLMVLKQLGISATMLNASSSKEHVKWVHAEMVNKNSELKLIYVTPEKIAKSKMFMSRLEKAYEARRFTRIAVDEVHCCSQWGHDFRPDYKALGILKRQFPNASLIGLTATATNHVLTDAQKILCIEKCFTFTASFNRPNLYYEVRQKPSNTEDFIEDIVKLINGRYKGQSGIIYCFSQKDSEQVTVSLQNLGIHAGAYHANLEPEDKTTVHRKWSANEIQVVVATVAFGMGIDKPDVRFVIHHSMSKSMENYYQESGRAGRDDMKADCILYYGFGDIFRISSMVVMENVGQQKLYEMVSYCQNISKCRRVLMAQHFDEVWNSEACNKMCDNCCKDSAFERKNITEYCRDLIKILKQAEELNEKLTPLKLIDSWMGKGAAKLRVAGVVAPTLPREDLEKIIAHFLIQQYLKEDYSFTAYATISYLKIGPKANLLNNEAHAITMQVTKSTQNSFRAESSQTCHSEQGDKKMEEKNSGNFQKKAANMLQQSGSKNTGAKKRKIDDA
UniProt Q8NBJ9, sequence (Q8NBJ9 whole entry, looked up): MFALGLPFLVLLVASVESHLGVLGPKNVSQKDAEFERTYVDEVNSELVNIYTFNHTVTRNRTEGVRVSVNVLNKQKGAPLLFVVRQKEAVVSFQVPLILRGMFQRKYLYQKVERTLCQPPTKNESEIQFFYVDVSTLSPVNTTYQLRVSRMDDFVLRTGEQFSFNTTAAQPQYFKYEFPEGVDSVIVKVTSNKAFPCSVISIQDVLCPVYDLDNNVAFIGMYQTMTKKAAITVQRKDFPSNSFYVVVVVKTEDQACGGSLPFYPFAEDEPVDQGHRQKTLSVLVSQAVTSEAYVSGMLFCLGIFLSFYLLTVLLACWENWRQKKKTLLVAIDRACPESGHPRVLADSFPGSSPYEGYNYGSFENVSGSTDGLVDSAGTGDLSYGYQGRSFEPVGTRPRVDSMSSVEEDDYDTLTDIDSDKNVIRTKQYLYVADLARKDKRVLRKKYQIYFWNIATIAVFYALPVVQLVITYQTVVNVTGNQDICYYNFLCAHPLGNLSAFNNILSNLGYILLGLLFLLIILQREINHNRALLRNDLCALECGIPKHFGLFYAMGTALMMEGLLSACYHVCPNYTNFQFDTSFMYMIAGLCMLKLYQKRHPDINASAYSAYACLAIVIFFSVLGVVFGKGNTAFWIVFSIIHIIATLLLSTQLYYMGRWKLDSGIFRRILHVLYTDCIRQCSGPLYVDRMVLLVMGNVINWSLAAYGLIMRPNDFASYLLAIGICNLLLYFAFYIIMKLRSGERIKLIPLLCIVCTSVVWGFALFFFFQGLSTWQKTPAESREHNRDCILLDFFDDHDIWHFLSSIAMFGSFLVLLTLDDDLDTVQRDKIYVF
UniProt Q9Y6Y8, sequence (Q9Y6Y8 whole entry, looked up): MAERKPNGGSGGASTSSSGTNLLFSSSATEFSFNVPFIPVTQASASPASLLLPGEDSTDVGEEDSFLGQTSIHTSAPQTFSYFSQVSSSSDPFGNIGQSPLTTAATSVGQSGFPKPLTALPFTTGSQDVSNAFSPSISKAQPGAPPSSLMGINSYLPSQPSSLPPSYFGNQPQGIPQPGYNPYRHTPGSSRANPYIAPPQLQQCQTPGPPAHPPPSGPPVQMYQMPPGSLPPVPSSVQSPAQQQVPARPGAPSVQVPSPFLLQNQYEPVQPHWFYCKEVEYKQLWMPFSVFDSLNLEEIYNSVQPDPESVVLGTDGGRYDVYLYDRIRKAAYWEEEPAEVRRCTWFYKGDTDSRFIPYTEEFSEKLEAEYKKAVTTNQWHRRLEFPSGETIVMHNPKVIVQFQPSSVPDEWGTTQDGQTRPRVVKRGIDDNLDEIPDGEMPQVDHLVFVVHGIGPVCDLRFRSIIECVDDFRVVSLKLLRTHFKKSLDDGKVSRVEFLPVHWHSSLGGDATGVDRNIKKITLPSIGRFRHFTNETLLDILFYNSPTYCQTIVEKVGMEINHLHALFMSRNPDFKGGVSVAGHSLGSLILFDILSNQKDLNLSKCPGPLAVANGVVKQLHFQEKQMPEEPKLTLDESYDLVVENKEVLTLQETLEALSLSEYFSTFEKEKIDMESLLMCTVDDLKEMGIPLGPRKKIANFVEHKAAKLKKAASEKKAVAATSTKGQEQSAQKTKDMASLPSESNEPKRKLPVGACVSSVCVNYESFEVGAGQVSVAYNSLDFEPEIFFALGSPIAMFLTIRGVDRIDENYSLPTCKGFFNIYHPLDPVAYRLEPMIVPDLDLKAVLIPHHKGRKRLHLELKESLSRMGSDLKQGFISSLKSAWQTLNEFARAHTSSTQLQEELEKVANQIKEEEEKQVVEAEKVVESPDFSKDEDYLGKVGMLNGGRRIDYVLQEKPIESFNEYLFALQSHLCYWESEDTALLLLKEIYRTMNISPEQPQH
UniProt A1X283, sequence (A1X283 whole entry, looked up): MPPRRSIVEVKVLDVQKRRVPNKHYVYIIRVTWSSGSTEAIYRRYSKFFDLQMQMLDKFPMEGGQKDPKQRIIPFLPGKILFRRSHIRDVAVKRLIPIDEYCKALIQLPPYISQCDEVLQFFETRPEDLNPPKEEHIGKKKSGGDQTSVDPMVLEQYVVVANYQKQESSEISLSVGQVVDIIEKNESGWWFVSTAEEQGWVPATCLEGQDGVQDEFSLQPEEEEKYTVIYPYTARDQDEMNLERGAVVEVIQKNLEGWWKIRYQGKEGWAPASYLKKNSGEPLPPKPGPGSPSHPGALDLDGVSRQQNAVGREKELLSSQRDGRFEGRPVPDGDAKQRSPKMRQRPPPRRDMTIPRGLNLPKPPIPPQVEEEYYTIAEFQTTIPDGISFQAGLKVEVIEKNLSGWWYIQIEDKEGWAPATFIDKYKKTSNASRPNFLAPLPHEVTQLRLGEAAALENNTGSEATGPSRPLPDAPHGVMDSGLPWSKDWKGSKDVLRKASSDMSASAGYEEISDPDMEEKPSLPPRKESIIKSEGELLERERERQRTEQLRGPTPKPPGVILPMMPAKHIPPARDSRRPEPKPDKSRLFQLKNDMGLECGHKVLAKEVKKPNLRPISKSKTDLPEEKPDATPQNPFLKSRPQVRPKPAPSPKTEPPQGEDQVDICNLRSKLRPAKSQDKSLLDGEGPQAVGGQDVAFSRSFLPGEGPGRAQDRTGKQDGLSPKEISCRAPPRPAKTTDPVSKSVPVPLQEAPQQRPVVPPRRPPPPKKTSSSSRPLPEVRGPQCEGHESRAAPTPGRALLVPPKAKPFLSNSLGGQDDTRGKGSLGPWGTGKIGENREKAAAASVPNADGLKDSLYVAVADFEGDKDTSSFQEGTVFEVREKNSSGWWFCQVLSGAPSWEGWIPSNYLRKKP
UniProt Q9Y3L5, sequence (Q9Y3L5 whole entry, looked up): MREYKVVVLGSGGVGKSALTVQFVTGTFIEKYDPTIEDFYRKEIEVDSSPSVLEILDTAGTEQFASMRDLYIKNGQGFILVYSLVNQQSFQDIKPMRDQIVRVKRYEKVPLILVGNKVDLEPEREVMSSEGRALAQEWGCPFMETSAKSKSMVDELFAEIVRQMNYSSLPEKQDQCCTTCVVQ

In the case of RABGGTA (UniProt Q92696), the log2 fold change in experiment [1] is -0.105 (inactive); in experiment [2], 0.084 (inactive); in experiment [3], 0.035 (inactive); in experiment [4], 0.014 (inactive); in experiment [5], -0.024 (inactive).
For RPL31 (UniProt P62899) the same measures were 0.106 (inactive), -0.241 (inactive), -0.22 (inactive), 0.202 (inactive) and 0 (inactive).
For RCOR1 (UniProt Q9UKL0) the same measures were -0.113 (inactive), 0.021 (inactive), 0.114 (inactive), 0.006 (inactive) and 0.856 (active).
RSL1D1 (UniProt O76021): the log2 fold change is 0.18 (inactive) in experiment [1]; -0.349 (inactive) in experiment [2]; -0.241 (inactive) in experiment [3]; 0.178 (inactive) in experiment [4]; 0.031 (inactive) in experiment [5].
For SART3, A0A499FI31, the log2 fold change is -0.008 (inactive) in experiment [1]; 0.015 (inactive) in experiment [2]; 0.056 (inactive) in experiment [3]; -0.08 (inactive) in experiment [4]; -0.006 (inactive) in experiment [5].
For SETD3 (UniProt Q86TU7) the same measures were -0.017 (inactive), 0.018 (inactive), 0.061 (inactive), 0.021 (inactive) and -0.005 (inactive).
For RAP2C (UniProt Q9Y3L5) the same measures were 0 (inactive), 0.055 (inactive), -0.012 (inactive), 0.038 (inactive) and -0.011 (inactive).
For RAC1 (UniProt P63000) the same measures were -0.046 (inactive), 0.017 (inactive), -0.111 (inactive), -0.098 (inactive) and 0.033 (inactive).
In the case of RAPGEF4 (UniProt Q8WZA2), the log2 fold change in experiment [1] was -0.038 (inactive); in experiment [2], 0.152 (inactive); in experiment [3], 0.268 (inactive); in experiment [4], -0.028 (inactive); in experiment [5] it was -0.176 (inactive).
On to SH3PXD2B (UniProt A1X283), for which the log2 fold change in experiment [1] is 0.07 (inactive); in experiment [2] it was 0.029 (inactive); in experiment [3], 0.001 (inactive); in experiment [4] it was -0.038 (inactive); in experiment [5], -0.046 (inactive).
Consider SEC23IP (UniProt Q9Y6Y8), for which the log2 fold change in experiment [1] was -0.037 (inactive); in experiment [2], 0.001 (inactive); in experiment [3], 0.063 (inactive); in experiment [4] it was 0.031 (inactive); in experiment [5] it was -0.037 (inactive).
Turning to RAB33B (UniProt Q9H082), the log2 fold change was 0.003 (inactive) in experiment [1]; -0.028 (inactive) in experiment [2]; 0.116 (inactive) in experiment [3]; -0.016 (inactive) in experiment [4]; 0.069 (inactive) in experiment [5].
For SCCPDH (UniProt Q8NBX0) the same measures were -0.047 (inactive), 0.087 (inactive), 0.002 (inactive), -0.003 (inactive) and -0.059 (inactive).
For SFXN5 (UniProt Q8TD22) the same measures were -0.079 (inactive), 0.024 (inactive), -0.11 (inactive), 0.007 (inactive) and -0.061 (inactive).
In the case of RPL38 (UniProt P63173), the log2 fold change in experiment [1] was 0.012 (inactive); in experiment [2], -0.03 (inactive); in experiment [3], -0.046 (inactive); in experiment [4], 0.053 (inactive); in experiment [5] it was 0.013 (inactive).
Consider RALGPS2 (UniProt Q86X27), for which the log2 fold change in experiment [1] is -0.069 (inactive); in experiment [2], 0.073 (inactive); in experiment [3] it was -0.093 (inactive); in experiment [4] it was 0.116 (inactive); in experiment [5], -0.01 (inactive).
For the target RFC3 (UniProt P40938), the log2 fold change in experiment [1] was -0.005 (inactive); in experiment [2] it was 0.028 (inactive); in experiment [3] it was 0.029 (inactive); in experiment [4] it was -0.019 (inactive); in experiment [5] it was -0.074 (inactive).
Consider SIRT2 (UniProt Q8IXJ6), for which the log2 fold change is -0.075 (inactive) in experiment [1]; 0.107 (inactive) in experiment [2]; 0.105 (inactive) in experiment [3]; 0.093 (inactive) in experiment [4]; -0.016 (inactive) in experiment [5].
For SIDT2 isoform 2 (UniProt Q8NBJ9) the same measures were -0.005 (inactive), -0.005 (inactive), 0.018 (inactive), -0.115 (inactive) and 0.088 (inactive).
Consider RPS13 (UniProt P62277), for which the log2 fold change in experiment [1] was 0.142 (inactive); in experiment [2], -0.234 (inactive); in experiment [3], -0.246 (inactive); in experiment [4] it was 0.213 (inactive); in experiment [5] it was 0 (inactive).
For ROCK2 (UniProt O75116) the same measures were -0.026 (inactive), 0.003 (inactive), 0.085 (inactive), 0.024 (inactive) and -0.01 (inactive).
Turning to RECQL (UniProt P46063), the log2 fold change was -0.012 (inactive) in experiment [1]; 0.087 (inactive) in experiment [2]; 0.015 (inactive) in experiment [3]; -0.029 (inactive) in experiment [4]; -0.02 (inactive) in experiment [5].
As for RBM39 (UniProt Q14498), the log2 fold change is 0.015 (inactive) in experiment [1]; -0.004 (inactive) in experiment [2]; -0.02 (inactive) in experiment [3]; 0.019 (inactive) in experiment [4]; 0.158 (inactive) in experiment [5].
With RAB3IL1 (UniProt Q8TBN0), the log2 fold change is 0.018 (inactive) in experiment [1]; -0.013 (inactive) in experiment [2]; 0.078 (inactive) in experiment [3]; -0.03 (inactive) in experiment [4]; -0.076 (inactive) in experiment [5].
For RAD50, A0A494C0Y7 the same measures were -0.1 (inactive), -0.003 (inactive), 0.194 (inactive), 0.104 (inactive) and 0.118 (inactive).
